According to PubChem BioAssay (NCATS):
Several values for one entry are separate records, joined by “and”; a condition that tells them apart may be missing. Equal values may be shown once. Records with an inconclusive call do not appear. Unmarked numbers belong to inactive results. Activity calls are given as the source filed them. Calls come from the whole dose curve; as a rule, active = well fitted cell-killing curve with a large enough effect; inconclusive = small, poorly fitted or top-dose-only effect, or effect the other way; inactive = no such curve, though single readings can be large or run the other way.

Legend:
[1] = Viability qHTS for spleen associated tyrosine kinase inhibitor (SYKi) naive MV4-11 cells (AID 1963823); details: MV4-11 AML viability, CellTiter-Glo luminescence, 72 h; series mostly up to 45 µM; note: nearly all actives have a fitted effect of over 40% in size
Procedure, shortened: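 Compounds were dispensed acoustically onto plates, MV4-11 cells (SYKi-naive) added at 500 per well, and plates incubated 72 hr at 37 C. CellTiter-Glo was added and luminescence measured after 10 min.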

[2] = Viability qHTS for spleen associated tyrosine kinase inhibitor (SYKi) drug resistant MV4-11 cells (AID 1963824); details: SYKi-resistant MV4-11 viability, CellTiter-Glo, 72 h; series mostly up to 45 µM; note: nearly all actives have a fitted effect of over 35% in size
Procedure, shortened: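 SYK-inhibitor-resistant MV4-11 AML cells were seeded at 500 per well onto compound and cultured 72 hours (37 °C, 5% CO2). CellTiter-Glo was then added, and after 10 min at room temperature, luminescence gave viability.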
Potency is the fitted concentration of half-maximal effect.

| SMILES | Potency [1] | Potency [2] | viability (% of control) [1] | viability, % of control [2] |
| --- | --- | --- | --- | --- |
| CCCCOc1ccc(CC/C=C2\SC(=O)N(CCN)C2=O)cc1 | 5.17 µM (active) | 2.91 µM (active) | – | – |
| Cc1ccc(NS(=O)(=O)c2ccc3c(c2)CCC(=O)N3)cc1C | 11.6 µM (active) | 9.2 µM (active) | – | – |
| CCOc1cc(C(C)(C)C)ccc1C1=NC(C)(c2ccc(Cl)cc2)C(C)(c2ccc(Cl)cc2)N1C(=O)N1CCN(CCCS(C)(=O)=O)CC1 (stereo unspecified) | 10.3 µM (active) | 9.2 µM (active) | – | – |
| COc1c(CCC(=O)O)cccc1O[C@@H]1O[C@H](CO)[C@@H](O)[C@H](O)[C@H]1O | inactive | inactive | – | – |
| CN1CCN(C2Cc3ccccc3Sc3ccc(Cl)cc32)CC1 (stereo unspecified) | 3.35 µM (active) | 3.35 µM (active) | – | – |
| C[C@@H]1O[C@@H](O[C@H]2[C@@H](OC(=O)[C@]34CCC(C)(C)CC3C3=CCC5[C@@]6(C)C[C@H](O)[C@H](O[C@@H]7O[C@H](C(=O)O)[C@@H](O)[C@H](O)[C@H]7O)[C@@](C)(C(=O)O)C6CC[C@@]5(C)[C@]3(C)CC4)OC[C@H](O)[C@@H]2O)[C@H](O)[C@H](O)[C@H]1O[C@@H]1OC[C@@H](O)[C@H](O)[C@H]1O (stereo partly specified) | – | – | 77.1% [at 9.25 µM] | 74.1% [at 9.25 µM] |
| CC1(C)OCCn2c1nc1c(N3CCOCC3)nc(-c3cnc(N)nc3)nc12 | 1.32 µM (active) | 2.95 µM (active) | – | – |
| CC(=O)O[C@@H]1[C@@H](O)[C@H](O[C@H]2CC[C@]34C[C@]35CC[C@]3(C)[C@@H]([C@@]6(C)CC[C@@H](C(C)(C)O)O6)[C@@H](O)C[C@@]3(C)[C@@H]5C[C@H](O[C@@H]3O[C@H](CO)[C@@H](O)[C@H](O)[C@H]3O)[C@H]4C2(C)C)OC[C@H]1O | inactive | inactive | – | – |
| CCC(O)C(C)C1CCC(C(C)C(=O)O)O1 (stereo unspecified) | inactive | inactive | – | – |
| CN1CCCN(C(=O)c2cccc(-c3ccc(/C=C4\C(=O)Nc5ccc(Cl)cc54)o3)c2)CC1 | 0.184 µM (active) | 0.461 µM (active) | – | – |
| O=C(COc1ccc(C(=O)c2ccccc2)cc1)NC1CCN(Cc2ccccc2)CC1 | 9.2 µM (active) | 7.31 µM (active) | – | – |
| CNc1nc(-c2ccc3c(N)n[nH]c3c2)cc(N2CC(C(=O)NC3CCCCC3)CCC2C)n1 (stereo unspecified) | 2.31 µM (active) | 4.61 µM (active) | – | – |
| CC1(C)C2CCC(CO[C@@H]3O[C@H](CO[C@@H]4OC[C@](O)(CO)[C@H]4O)[C@@H](O)[C@H](O)[C@H]3O)C1C2 (stereo partly specified) | inactive | inactive | – | – |
| Nc1ccc(-c2cccc3c(=O)cc(N4CCOCC4)oc23)cc1 | 9.2 µM (active) | 7.31 µM (active) | – | – |
| CC(=O)O[C@@H]1C[C@H](O)[C@@]23CO[C@H](O)[C@]1(C)C2C[C@@H](O)[C@]1(C)C3C(=O)[C@H](OC(C)=O)[C@@]2(C)[C@H](c3ccoc3)C[C@H]3O[C@]321 (stereo partly specified) | 0.0385 µM (active) | 0.0343 µM (active) | – | – |
| COc1ccc(CN2CCN(C(c3ccc(F)cc3)c3ccc(F)cc3)CC2)c(OC)c1OC | 15 µM (active) and 14.6 µM (active) | 21.1 µM (active) and 16.4 µM (active) | – | – |
| CC(=O)c1ccc(O[C@@H]2O[C@H](CO[C@@H]3OC[C@@H](O)[C@H](O)[C@H]3O)[C@@H](O)[C@H](O)[C@H]2O)cc1 | inactive | inactive | – | – |
| C/C(=C\CCC(C)CCO)C(=O)OC[C@H]1O[C@@H](O[C@@H]2OC=C(C(=O)O)[C@H]3CC[C@](C)(O)[C@@H]23)C(O)[C@@H](O)C1O (stereo partly specified) | inactive | inactive | – | – |
| CC1(C)C(O)CCC2(C)C1C(O)C=C1COC(=O)C12O (stereo unspecified) | inactive | inactive | – | – |
| CC[C@@H]([C@H](C)O)n1ncn(-c2ccc(N3CCN(c4ccc(OC[C@@H]5CO[C@@](Cn6cncn6)(c6ccc(F)cc6F)C5)cc4)CC3)cc2)c1=O | 11.9 µM (active) | 6.68 µM (active) | – | – |
| C=C1C[C@]23C[C@H]1CC[C@H]2[C@@]12C=C[C@H](O)[C@@](C)(C(=O)O1)[C@H]2[C@@H]3C(=O)O | inactive | inactive | – | – |
| C=C[C@H]1[C@H](O[C@@H]2O[C@H](CO[C@@H]3OC[C@](O)(CO)[C@H]3O)[C@@H](O)[C@H](O)[C@H]2O)OC=C2C(=O)OCC[C@H]21 | inactive | inactive | – | – |
| COc1cc(Nc2nc3c(s2)CCCC3c2ccccc2)ccc1-n1cnc(C)c1 (stereo unspecified) | – | – | 89.8% [at 9.25 µM] | 109% [at 9.25 µM] |
